From the supplement of paper PMC12350171
Counter-ions that a name gives are not always drawn. Unmarked numbers belong to inactive results.

What was measured:
Details in all cases: 20 µM
[1] = tested on: Salmonella enterica typhimurium; assay: growth AUC normalised to DMSO control (fraction of control); higher = less growth inhibition, active = hit call of the paper
How it was run: (§1)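 Hemin and NAD were added to the medium for Haemophilus parainfluenzae. All pathogens, after two anaerobic passages, were inoculated at a starting OD578 of 0.01 into pre-reduced mGAM plates with 20 μM compound and 1% DMSO under breathable seals, and OD578 was read hourly for 24 h in three biological replicates. AUC of each growth curve was obtained with the trapezoidal rule up to the exponential-to-stationary transition and normalised to DMSO controls from the same plate.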

[2] = tested on: Shigella flexneri; assay: as above
How it was run: as §1

[3] = tested on: Vibrio cholerae; assay: as above
How it was run: as §1

[4] = tested on: Yersinia pseudotuberculosis; assay: as above
How it was run: as §1

[5] = tested on: P. vulgatus RND KO; assay: growth AUC normalised to DMSO control (median) (fraction of control); higher = less growth inhibition, active = hit call of the paper
How it was run: (§2)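 Area under the growth curve, calculated by the trapezoidal rule up to entry into stationary phase, was normalised to vehicle wells on the same plate. Strains had been passaged twice overnight without oxygen and then grown in mGAM in 96-well plates from OD578 0.01, each with an approved-drug library compound at 20 μM in 1% DMSO. OD578 was read hourly over 24 h in an anaerobic incubator, and the median of three biological replicates is given.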

[6] = tested on: P. vulgatus WT; assay: as above
How it was run: as §2

[7] = tested on: S. enterica typhimurium WT; assay: as above
How it was run: as §2

[8] = tested on: S. enterica typhimurium tolC KO; assay: as above
How it was run: as §2
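Wherever growth AUC normalised to DMSO control (median) is given: active when median AUC fell below 0.1.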

Compound | growth AUC normalised to DMSO control [1] | growth AUC normalised to DMSO control [2] | growth AUC normalised to DMSO control [3] | growth AUC normalised to DMSO control [4] | growth AUC normalised to DMSO control [5] | growth AUC normalised to DMSO control [6] | growth AUC normalised to DMSO control [7] | growth AUC normalised to DMSO control [8]
CN(C(=O)CN(CCO)CC(=O)N(C)C(C)(C)Cc1ccccc1)C(C)(C)Cc1ccccc1 [Oxethazaine] | 0.974 | 1.01 | 0.99 | 0.995 | 0.688 | 0.646 | 1.01 | 0.966
O=C(CCCN1CC=C(n2c(=O)[nH]c3ccccc32)CC1)c1ccc(F)cc1 [Droperidol] | 0.989 | 0.985 | 0.892 | 0.98 | 0.982 | 0.976 | 0.99 | 0.936
OCC(O)CN1CCN(c2ccccc2)CC1 (stereo not given) [Dropropizine] | 1.02 | 1.06 | 1.04 | 1.01 | 1.05 | 1.06 | 0.991 | 0.981
Cc1c(N)c(=O)n(-c2ccccc2)n1C [Ampyrone] | 0.996 | 0.998 | 0.965 | 0.986 | 1.04 | 1 | 1 | 1
CN(C)CCCC1(c2ccc(F)cc2)OCc2cc(C#N)ccc21 (stereo not given) [Citalopram hydrobromide] | 0.998 | 0.994 | 1 | 1.01 | 1.02 | 0.982 | 1 | 0.991
Cc1ncc([N+](=O)[O-])n1CC(C)O (stereo not given) [Secnidazole] | 0.996 | 0.953 | 0.99 | 1 | 0.0215 (active) | 0.0204 (active) | 1.01 | 1
C[C@]12CC[C@@H]3c4ccc(OS(=O)(=O)O)cc4CC[C@H]3[C@@H]1CCC2=O [Estropipate piperazine salt] | 0.985 | 0.974 | 0.991 | 0.965 | 0.987 | 0.983 | 0.997 | 0.996
C[C@]12CCC(=O)C=C1C=C[C@@H]1[C@@H]2CC[C@@]2(C)[C@H]1CC[C@@]21CCC(=O)O1 [Canrenone] | 1.01 | 1.06 | 1.03 | 1.01 | 1.07 | 1.1 | 1.01 | 0.939
CCCC(=O)Nc1ccc(OCC(O)CNC(C)C)c(C(C)=O)c1 (stereo not given) [Acebutolol hydrochloride] | 1 | 0.995 | 1.01 | 1.01 | 1.01 | 1.01 | 1 | 1.01
O=C(O)Cc1ccc(-c2ccccc2)cc1 [Felbinac] | 1.03 | 0.977 | 0.996 | 0.994 | 1 | 1.01 | 1.01 | 0.988
CC(=O)OCC(=O)[C@@]1(OC(C)=O)[C@@H](C)C[C@H]2[C@@H]3C[C@H](F)C4=CC(=O)C=C[C@]4(C)[C@@]3(F)[C@@H](O)C[C@@]21C [Diflorasone Diacetate] | 1 | 0.977 | 1.01 | 1.01 | 1 | 1.03 | 0.997 | 1
CC(=O)SCC(Cc1ccccc1)C(=O)NCC(=O)OCc1ccccc1 (stereo not given) [Racecadotril] | 1 | 1 | 1 | 1.01 | 1.06 | 1.05 | 1 | 0.963
COc1cccc(N(C)C(=S)Oc2ccc3c(c2)CCCC3)n1 [Liranaftate] | 1.02 | 1.03 | 1.01 | 1.01 | 1.03 | 1.07 | 0.996 | 0.909
CCCOc1ccccc1-c1nc2[nH]nnc2c(=O)[nH]1 [Zaprinast] | 0.998 | 0.977 | 0.985 | 0.989 | 1 | 1.02 | 1 | 1
CNC(=O)c1c(I)c(C(=O)NCC(=O)Nc2c(I)c(C(=O)O)c(I)c(C(=O)NCCO)c2I)c(I)c(N(C)C(C)=O)c1I [Ioxaglic acid] | 0.968 | 0.993 | 1.01 | 0.964 | 1.01 | 1 | 0.997 | 0.994
Cc1cccc(CN2CCN(C(c3ccccc3)c3ccc(Cl)cc3)CC2)c1 (stereo not given) [Meclozine dihydrochloride] | 0.989 | 0.961 | 0.885 | 0.987 | 1 | 0.992 | 1 | 1
Clc1ccc2nsnc2c1NC1=NCCN1 [Tizanidine hydrochloride] | 0.977 | 0.988 | 0.993 | 1 | 0.992 | 1 | 1.01 | 0.998
Cc1cc(CC(=O)O)n(C)c1C(=O)c1ccc(Cl)cc1 [Zomepirac sodium salt] | 0.997 | 1 | 0.995 | 1 | 0.992 | 1.01 | 0.991 | 1.02
NS(=O)(=O)c1cc(C2(O)NC(=O)c3ccccc32)ccc1Cl (stereo not given) [Chlorthalidone] | 1 | 0.989 | 0.995 | 0.994 | 1 | 0.986 | 1 | 0.998
NC(=O)c1cccnc1 [Nicotinamide] | 1.02 | 1.06 | 1.05 | 1.01 | 1.07 | 1.1 | 0.996 | 1.01
C[C@]12C=CC(=O)C=C1CC[C@@H]1[C@@H]2[C@@H](O)C[C@@]2(C)[C@H]1CC[C@]2(O)C(=O)CO [Prednisolone] | 0.982 | 0.96 | 0.971 | 0.994 | 0.976 | 0.995 | 0.995 | 0.998
CO[C@@]1(NC(=O)CSCC#N)C(=O)N2C(C(=O)O)=C(CSc3nnnn3C)CS[C@@H]21 [Cefmetazole sodium salt] | 0.00445 (active) | 0.0256 (active) | 0.337 (active) | 0.139 (active) | 0.0391 (active) | 0.03 (active) | 0.00692 (active) | 0.00805 (active)
NC12CC3CC(CC(C3)C1)C2 [Adamantamine fumarate] | 1.02 | 1.06 | 1.03 | 1 | 1.04 | 1.08 | 0.996 | 0.996
CN1CCCN(C(c2ccccc2)c2ccc(Cl)cc2)CC1 (stereo not given) [Homochlorcyclizine dihydrochloride] | 0.971 | 0.938 | 0.861 | 0.965 | 0.972 | 0.984 | 1 | 0.956
Fc1ccc([C@@H]2CCNC[C@H]2COc2ccc3c(c2)OCO3)cc1 [Paroxetine hydrochloride] | 0.995 | 1 | 0.94 | 0.991 | 0.997 | 1.02 | 0.998 | 0.982
CC(C)NC[C@H](O)COc1ccc(CC(N)=O)cc1 [(S,-) Atenolol] | 0.988 | 0.972 | 0.996 | 1.02 | 0.985 | 0.963 | 0.987 | 0.989
CN(C)CC/C=C1/c2ccccc2Sc2ccc(Cl)cc21 [Chlorprothixene hydrochloride] | 0.997 | 0.988 | 0.817 (active) | 0.996 | 0.904 | 0.887 | 0.999 | 0.912
CC(C)C(=O)c1c(C(C)C)nn2ccccc12 [Ibudilast] | 1.01 | 1.01 | 1.05 | 0.994 | 0.949 | 0.956 | 1 | 0.33
Cc1ccccc1C(OCCN(C)C)c1ccccc1 (stereo not given) [Orphenadrine hydrochloride] | 1 | 1.02 | 1.02 | 0.992 | 1.01 | 0.992 | 0.983 | 0.958
CC(=O)[C@H]1CC[C@H]2[C@@H]3C[C@H](C)C4=CC(=O)CC[C@]4(C)[C@H]3[C@@H](O)C[C@]12C [Medrysone] | 0.994 | 0.962 | 0.974 | 0.991 | 0.997 | 1.02 | 1.01 | 0.976
